Compounds with a hit are over-represented: about 32% of the library has one in this group of screens.
CYP2C9 act – human CYP2C9 activators, primary screen, biochemical, luminescence | Cytochrome P450 2C9 (Homo sapiens), P11712 | recombinant CYP2C9, luciferin-H conversion; active compounds read high; factor 1 = untreated enzyme, 0 = blocked | activation factor at 5 µM | 1.4% of 96,000 active;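 active = activation factor of 2 or more for CYP2C9 at a 5 µM dose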;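 note: 0 = sulfaphenazole-blocked wells and 1 = vehicle-only wells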
Target sequence (P11712 whole entry, looked up): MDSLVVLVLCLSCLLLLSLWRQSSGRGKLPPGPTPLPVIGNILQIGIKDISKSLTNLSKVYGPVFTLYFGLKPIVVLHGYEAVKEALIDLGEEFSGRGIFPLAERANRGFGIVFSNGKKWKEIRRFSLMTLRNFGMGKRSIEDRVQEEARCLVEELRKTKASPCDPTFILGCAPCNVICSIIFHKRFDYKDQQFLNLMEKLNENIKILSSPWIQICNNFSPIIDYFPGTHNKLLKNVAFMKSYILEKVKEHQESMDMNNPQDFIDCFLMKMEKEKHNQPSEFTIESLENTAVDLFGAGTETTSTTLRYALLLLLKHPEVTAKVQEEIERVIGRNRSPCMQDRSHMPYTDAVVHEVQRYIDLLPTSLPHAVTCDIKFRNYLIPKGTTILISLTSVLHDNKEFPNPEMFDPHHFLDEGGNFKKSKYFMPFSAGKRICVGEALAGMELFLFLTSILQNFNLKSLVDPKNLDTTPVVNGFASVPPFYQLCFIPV
CYP2C19 inhib – blockers of cytochrome P450 2C19 activity – biochemical, luminescence, ADME assay, primary screen; CYP2C19 Supersomes, luciferin-H EGE luminescence, 30 min; inhibition, % at 5 µM; 21% of 96,000 active; AID 778, 2007;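 active = CYP2C19 inhibition above a set limit at 5 µM in the primary screen, cut at about 50% in these data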;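 note: plate controls were negative control wells for no effect and 2.5 mM tranylcypromine positive control for full effect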
CYP2C19 act – human CYP2C19 activators, primary screen, biochemical, luminescence; recombinant CYP2C19, luciferin-H EGE luminescence; active compounds read high; 0 = fully inhibited enzyme, 1 = untreated enzyme; activation factor at 5 µM; AID 1025, 2008; 96,000 tested, under 10 active;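 active = activation factor of at least 2 at 5 µM in the primary screen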;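 note: 0 = wells with 2.5 mM tranylcypromine and 1 = vehicle-only wells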
PostGolgi ctrl – growth inhibition of yeast control strain, primary screen, counter-screen for post-Golgi transport modulator project. AID 738, 2007. inhibition, % at 10 µM. efflux-deficient yeast background strain, growth absorbance A615, 16 h. 5% of 98,000 active
CYP2C9 inhib – blockers of cytochrome P450 2C9 activity – biochemical, luminescence, ADME assay, primary screen. P11712. CYP2C9 Supersomes, luciferin-H conversion. inhibition, % at 5 µM. 20% of 96,000 active;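 active = blocking of liver enzyme CYP2C9 beyond about 50% at 5 µM, limit read from the data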
PostGolgi yeast – phenotypic screen on post-Golgi transport, primary screen; post-Golgi transport phenotypic cell assay; inhibition, % at 10 µM; 0.9% of 98,000 active; AID 739, 2007;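 note: yeast cells grown in 1536-well plates; yeast grown about 18 h at 30C before absorbance read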
An asterisk follows results filed as active. Cut-off read from the data, not from the text of the source, unless noted: active = inhibition above about 30%; inactive = the rest.

Results for O=C(Cn1nc(Cl)nc1Cl)Nc1ccccc1 ?
CYP2C9 act: 0.9; CYP2C19 inhib: 40; CYP2C19 act: 0.6; PostGolgi ctrl: 10; CYP2C9 inhib: 11; PostGolgi yeast: -3

How did Cc1ccc(S(=O)(=O)N[C@H](C(=O)N2CCC(C(=O)NCC(=O)O)CC2)C(C)C)cc1 do in these assays?
CYP2C9 act: 0.8; CYP2C19 inhib: 9; CYP2C19 act: 0.9; PostGolgi ctrl: -5; CYP2C9 inhib: 23; PostGolgi yeast: 17

What do the screens show for `O=C(NCCN1CCOCC1)c1ccc(-c2ccccc2)cc1`?
CYP2C9 act: 1.1; CYP2C19 inhib: -16; CYP2C19 act: 1.2; PostGolgi ctrl: 11; CYP2C9 inhib: -11; PostGolgi yeast: 1

What do the screens show for `Cc1ccc(N2C(=O)CC(n3nc(C)cc3C)C2=O)cc1` (stereo unspecified)?
CYP2C9 act: 1.2; CYP2C19 inhib: 4; CYP2C19 act: 1; PostGolgi ctrl: 7; CYP2C9 inhib: -25; PostGolgi yeast: -10

How did COCCn1c(SCC(=O)Nc2cccc(C(=O)OC)c2)nc2ccccc2c1=O do in these assays?
CYP2C9 act: 0.4; CYP2C19 inhib: 28; CYP2C19 act: 0.7; PostGolgi ctrl: 13; CYP2C9 inhib: 56*; PostGolgi yeast: 14

How did CC(CC(=O)Nc1ccc(Cl)c([N+](=O)[O-])c1)c1ccccc1 (stereo unspecified) do in these assays?
CYP2C9 act: 0.3; CYP2C19 inhib: 76*; CYP2C19 act: 0.2; PostGolgi ctrl: 19; CYP2C9 inhib: 74*; PostGolgi yeast: 5

What do the screens show for `Clc1ccc(OCCn2cnc3ccccc32)cc1`?
CYP2C9 act: 0.2; CYP2C19 inhib: 84*; CYP2C19 act: 0.2; PostGolgi ctrl: 0; CYP2C9 inhib: 77*; PostGolgi yeast: 22

What do the screens show for `Nn1c(SCC(=O)Nc2ccc3c(c2)OCO3)nnc1-c1ccccc1`?
CYP2C9 act: 0.5; CYP2C19 inhib: 28; CYP2C19 act: 0.7; PostGolgi ctrl: 14; CYP2C9 inhib: 51*; PostGolgi yeast: 3

Results for COc1cccc(OCCNC(=O)c2cccc(OC)c2)c1 ?
CYP2C9 act: 1.2; CYP2C19 inhib: 97*; CYP2C19 act: 0; PostGolgi ctrl: 1; CYP2C9 inhib: -18; PostGolgi yeast: -2

How did CCCC(c1nnnn1Cc1ccc(F)cc1)N1CCN(C2CCCCC2)CC1 (stereo unspecified) do in these assays?
CYP2C9 act: 1.1; CYP2C19 inhib: -9; CYP2C19 act: 1.1; PostGolgi ctrl: 2; CYP2C9 inhib: -7; PostGolgi yeast: -3

What do the screens show for `CCOC(=O)C1CCN(C(c2cccnc2)c2c(NC(=O)c3ccco3)sc(C)c2C)CC1` (stereo unspecified)?
CYP2C9 act: 0.2; CYP2C19 inhib: 60*; CYP2C19 act: 0.4; PostGolgi ctrl: 26; CYP2C9 inhib: 82*; PostGolgi yeast: 13

How did Cn1c(=O)c(C(=S)NC(=O)C2CC2)c(N)n(Cc2ccccc2)c1=O do in these assays?
CYP2C9 act: 0.7; CYP2C19 inhib: 18; CYP2C19 act: 0.8; PostGolgi ctrl: -6; CYP2C9 inhib: 30

Results for NC(=O)CSc1nnc(-c2ccncc2)n1-c1ccc(Cl)cc1 ?
PostGolgi ctrl: 0; PostGolgi yeast: -2

How did Cc1nc(-c2ccccc2O)n(-c2ccccc2)n1 do in these assays?
CYP2C9 act: 0.3; CYP2C19 inhib: 53*; CYP2C19 act: 0.5; PostGolgi ctrl: 0; CYP2C9 inhib: 68*; PostGolgi yeast: 25

Results for CC(C)CCNC(=O)c1nnc(Cc2ccc(Cl)cc2)o1 ?
CYP2C9 act: 1.9; CYP2C19 inhib: 12; CYP2C19 act: 0.9; PostGolgi ctrl: 3; CYP2C9 inhib: -89; PostGolgi yeast: -6

What do the screens show for `CC(Oc1cc(C(F)(F)F)cc(C(F)(F)F)c1)C(=O)NC(N)=O` (stereo unspecified)?
CYP2C9 act: 1.2; CYP2C19 inhib: 0; CYP2C19 act: 1; PostGolgi ctrl: 0; CYP2C9 inhib: -21; PostGolgi yeast: -4

What do the screens show for `Cc1cc(C)c2cc(CN(CC3CCCO3)S(=O)(=O)c3ccc4c(c3)OCCO4)c(=O)[nH]c2c1` (stereo unspecified)?
CYP2C9 act: 0.3; CYP2C19 inhib: 36; CYP2C19 act: 0.6; PostGolgi ctrl: 9; CYP2C9 inhib: 73*; PostGolgi yeast: 13

How did O=C(Nc1ccc(N2CCOCC2)c(F)c1)c1ccncc1 do in these assays?
CYP2C9 act: 0.4; CYP2C19 inhib: 52*; CYP2C19 act: 0.5; PostGolgi ctrl: 16; CYP2C9 inhib: 65*; PostGolgi yeast: -2

How did CC(=O)c1cccc(NC(=O)c2ccc(N(Cc3ccccc3)S(C)(=O)=O)cc2)c1 do in these assays?
CYP2C9 act: 0.9; CYP2C19 inhib: 6; CYP2C19 act: 0.9; PostGolgi ctrl: -4; CYP2C9 inhib: 13; PostGolgi yeast: 2

Results for O=C(CCCCCN1C(=O)C2C3C=CC(C3)C2C1=O)Nc1nccs1 (stereo unspecified) ?
CYP2C9 act: 0.8; CYP2C19 inhib: -8; CYP2C19 act: 1.1; PostGolgi ctrl: 22; CYP2C9 inhib: 22; PostGolgi yeast: -4

How did CCN(CC)c1ccc(NC(=O)CCCCCN2C(=O)c3ccccc3C2=O)cc1 do in these assays?
CYP2C9 act: 0.2; CYP2C19 inhib: 19; CYP2C19 act: 0.8; PostGolgi ctrl: -3; CYP2C9 inhib: 76*; PostGolgi yeast: 11

What do the screens show for `O=C(CCNS(=O)(=O)c1ccc(Br)s1)Nc1ccc(Cl)cc1`?
CYP2C9 act: 2*; CYP2C19 inhib: 42; CYP2C19 act: 0.6; PostGolgi ctrl: 19; CYP2C9 inhib: -100; PostGolgi yeast: -4

What do the screens show for `CCOC(=O)N1CCN(CCC(=O)Nc2ccc(C)c(Br)c2)CC1`?
CYP2C9 act: 0.9; CYP2C19 inhib: 21; CYP2C19 act: 0.8; PostGolgi ctrl: -3; CYP2C9 inhib: 15; PostGolgi yeast: -4

How did COc1ccc(OCc2nnc(SCC(=O)N3CCCc4ccccc43)n2-c2ccc(C)cc2)cc1 do in these assays?
CYP2C9 act: 0.1; CYP2C19 inhib: 62*; CYP2C19 act: 0.4; PostGolgi ctrl: 9; CYP2C9 inhib: 87*; PostGolgi yeast: -13

What do the screens show for `CCOC(=O)Nc1sc(C(=O)N(CC)CC)c(C)c1C(=O)OCC`?
CYP2C9 act: 0.3; CYP2C19 inhib: 50; CYP2C19 act: 0.5; PostGolgi ctrl: 13; CYP2C9 inhib: 69*; PostGolgi yeast: 4

What do the screens show for `COc1ccccc1CO/N=C/c1cccn1-c1nccc(N(C)C)c1C#N`?
CYP2C9 act: 0.1; CYP2C19 inhib: 99*; CYP2C19 act: 0; PostGolgi ctrl: 1; CYP2C9 inhib: 91*; PostGolgi yeast: 2
